Only a selection was taken, and the strongest signals are over-represented in it overall.
Columns and labels:
Assay in all cases: glycan array binding signal (z-score within array); higher = stronger binding
Conditions in all cases: glycan notation: IUPAC condensed, linker removed
[1] = target: Fuc(a1-2)Gal(b1-3)GalNAc
In short: (§1)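 The Consortium for Functional Glycomics database supplied 3228 glycan arrays, of which those lacking an available protein sequence were dropped. The binding signal, a within-array Z-score, was averaged across arrays of the same protein sequence and across linkers. Negative scores can be read as non-binding.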

[2] = target: Fuc(a1-2)[Gal(a1-3)]Gal(b1-4)Glc
In short: as §1

[3] = target: Fuc(a1-2)[GalNAc(a1-3)]Gal
In short: as §1

[4] = target: Fuc(a1-2)[GalNAc(b1-3)]Gal
In short: as §1

[5] = target: Fuc(a1-3)GlcNAc
In short: as §1

[6] = target: Gal(a1-2)Gal
In short: as §1

[7] = target: Gal(b1-3)[Fuc(a1-4)]GlcNAc(b1-3)Gal(b1-4)GlcNAc
In short: as §1

[8] = target: Gal(b1-4)GlcNAc
In short: as §1

[9] = target: Gal(b1-4)GlcNAc(b1-3)Gal(b1-4)Glc
In short: as §1

[10] = target: Gal(b1-4)GlcNAc(b1-3)Gal(b1-4)GlcNAc
In short: as §1

[11] = target: Gal4S6S(b1-4)GlcNAc
In short: as §1

[12] = target: Gal6S(b1-4)Glc
In short: as §1

[13] = target: Gal6S(b1-4)GlcNAc
In short: as §1

[14] = target: GlcNAc(b1-3)Gal(b1-4)Glc
In short: as §1

[15] = target: Man(a1-2)Man(a1-3)[Man(a1-2)Man(a1-6)]Man
In short: as §1

[16] = target: Man(a1-2)Man(a1-3)[Man(a1-2)Man(a1-6)]Man(a1-6)[Man(a1-2)Man(a1-2)Man(a1-3)]Man(b1-4)GlcNAc(b1-4)GlcNAc
In short: as §1

[17] = target: Neu5Ac(a2-3)Gal(b1-3)[Neu5Ac(a2-6)]GalNAc
In short: as §1

[18] = target: Neu5Ac(a2-3)Gal(b1-4)GlcNAc(b1-2)Man(a1-3)[Neu5Ac(a2-3)Gal(b1-4)GlcNAc(b1-2)Man(a1-6)]Man(b1-4)GlcNAc(b1-4)GlcNAc
In short: as §1

[19] = target: Neu5Ac(a2-3)Gal(b1-4)GlcNAc(b1-3)Gal(b1-4)GlcNAc(b1-3)Gal(b1-4)GlcNAc
In short: as §1

[20] = target: Neu5Ac(a2-3)Gal(b1-4)[Fuc(a1-3)]GlcNAc
In short: as §1

[21] = target: Neu5Ac(a2-3)Gal(b1-4)[Fuc(a1-3)]GlcNAc(b1-3)Gal(b1-4)GlcNAc
In short: as §1

[22] = target: Neu5Ac(a2-3)Gal(b1-4)[Fuc(a1-3)]GlcNAc(b1-3)Gal(b1-4)[Fuc(a1-3)]GlcNAc(b1-3)Gal(b1-4)[Fuc(a1-3)]GlcNAc
In short: as §1

[23] = target: Neu5Ac(a2-3)Gal6S(b1-4)GlcNAc
In short: as §1

[24] = target: Neu5Ac(a2-3)GalNAc
In short: as §1

[25] = target: Neu5Ac(a2-6)Gal(b1-4)GlcNAc(b1-3)Gal(b1-4)[Fuc(a1-3)]GlcNAc(b1-3)Gal(b1-4)[Fuc(a1-3)]GlcNAc
In short: as §1

[26] = target: Neu5Ac(a2-6)Gal(b1-4)GlcNAc6S
In short: as §1

B1: F4 (Escherichia coli), A0A6L9DDF0 (protein)
chain: MKKTLIALALAASAVSGMAHAWTSGDFNGTVDIGGSIDATNYRQKWEWEVGTGLNGFYNALSELTNNDTKLTITVTGNKPILLGRTKEAFVTPTAGGWGGIPQIAFTDYKGAPVELKNPDGETNKGLAYFVLPMKNADGTEAGSVRVNASYAGAVVEKTSDSSAKLFSAYAGEVIRIFNGGLPVNVTQSELQSGVAAADRTALFGSLGKADLVAQFQAVIPGATVTDGTSSEHCTMRLLASAAYALGIADGQTIEATFNQAVTTSTQWSAPLNVAITYY
- glycan array binding signal (z-score) [1]: -0.145
- glycan array binding signal (z-score) [2]: -0.191
- glycan array binding signal (z-score) [3]: -0.144
- glycan array binding signal (z-score) [4]: -0.33
- glycan array binding signal (z-score) [5]: -0.164
- glycan array binding signal (z-score) [6]: -0.128
- glycan array binding signal (z-score) [7]: -0.232
- glycan array binding signal (z-score) [8]: -0.137
- glycan array binding signal (z-score) [9]: -0.276
- glycan array binding signal (z-score) [10]: -0.397
- glycan array binding signal (z-score) [11]: 0.285
- glycan array binding signal (z-score) [12]: -0.213
- glycan array binding signal (z-score) [13]: 1.48
- glycan array binding signal (z-score) [14]: 8.86
- glycan array binding signal (z-score) [15]: 0.052
- glycan array binding signal (z-score) [16]: -0.311
- glycan array binding signal (z-score) [17]: -0.291
- glycan array binding signal (z-score) [18]: -0.209
- glycan array binding signal (z-score) [19]: -0.282
- glycan array binding signal (z-score) [20]: 2.09
- glycan array binding signal (z-score) [21]: -0.176
- glycan array binding signal (z-score) [22]: -0.185
- glycan array binding signal (z-score) [23]: -0.21
- glycan array binding signal (z-score) [24]: -0.397
- glycan array binding signal (z-score) [25]: 2.24
- glycan array binding signal (z-score) [26]: -0.382
